FAS TE block: inhibitors of human fatty acid synthase thioesterase domain. 0.67% of 360,000 active. recombinant FAS-TE, OMFH fluorogenic substrate, fluorescence endpoint. AID 602261. P49327. inhibition, % at 15 µM;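 active = compounds whose normalised, plate-corrected inhibition of enzyme fluorescence in the single-dose primary screen is 50% or more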;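 also: 0% = DMSO with enzyme and 100% = substrate without enzyme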
Myeloid diff MLP: compounds promoting myeloid differentiation. ER-HoxA9 myeloid progenitors, lysozyme-GFP differentiation, flow cytometry. calls only at 10 µM. 1% of 360,000 active. AID 624256;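 active = normalized GFP-positive differentiation at or above the plate's own cutoff, the solvent-only control mean plus 3 SD; inconclusive = no clear call, values can overlap the other calls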;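 also: cells exposed to compound for four days before flow analysis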
CendR NRP1 mod: modulators of CendR peptide binding to human neuropilin-1. O14786. FAM-RPARPAR peptide binding to NRP-1, fluorescence polarization. inhibition, % at 25 µM. 0.85% of 360,000 active. AID 602438;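 active = inhibition or corrected inhibition above about 18%, plus a signal ratio from 0.5 to 1.5, limit read from the data, passing the limit was not always enough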
CRFBP-R2 block: antagonists of CRF-binding protein/CRF-R2 receptor complex | inhibition, % at 11.8 µM | 0.59% of 350,000 active | AID 588475 | HEK293 CRF-R2/CRF-BP, CRF-induced calcium fluorescence;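 active = inhibition of the ligand-induced calcium signal above about 50% at the single tested concentration, limit read from the data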
NadD block: inhibitors of Staphylococcus aureus NadD. purified NadD enzyme, colorimetric absorbance read-out. inhibition, % at 20 µM. 0.78% of 360,000 active; in the data active = inhibition above about 26%
Numbers without * were called inactive; i = inactive; ? = inconclusive; / = not tested or not shown; + = active, no number; ! = a repeat was not active. Rows were chosen to be rich in hits. Some 3.6% of all compounds tested hit in one or more screens of this group.

SMILES	FAS TE block	Myeloid diff MLP	CendR NRP1 mod	CRFBP-R2 block	NadD block
CCCCCCCCN1C(=O)[C@H](CC(=O)NCc2cccs2)C[C@@]2(C(=O)OC)CCCCC=C12	15	i	-6	/	4
COCOc1ccc(-c2ncc(OC)nc2NC(=O)c2ccsc2)cc1	-10	i	1	/	-4
CCCS(=O)(=O)NC(=O)C1(C)CCN(C(=O)c2ccccc2OC(F)(F)F)C1 (stereo not drawn)	-9	i	3	/	3
Cc1cc(-c2csc(N)n2)c(C)n1CCc1ccccc1	-131	i	-22	-3	30
CCN(CCO)c1ncnc2onc(-c3ccc(F)cc3)c12	-3	i	8	-3	-6
COC(=O)N/N=C(\C)c1cccs1	-5	i	4	112*	-1
COC(=O)[C@@]12C[C@@H](CC(=O)NCc3cccc4ccccc34)C(=O)N(Cc3ccc4c(c3)OCO4)C1=CCC(C)(C)C2	/	i	-2	/	/
Cc1ccc(-n2nnnc2SCc2nnc(-c3ccccc3Br)o2)c(C)c1	26	i	-6	87*	-5
CCOC(=O)c1sc(N/N=C/c2ccccc2)nc1C	-2	i	-9	-6	2
COc1ccc(C/C(C)=N/NC(=S)Nc2ccc(Cl)cc2)cc1	2	i	41*	-2	-5
Cc1cccc(C(CC(=O)NCCc2ccccc2)c2ccccc2)c1O (stereo not drawn)	12	i	21*	14	-9
COC(=O)CCCC1=CC2=CC(=O)C(C)(OC(=O)c3cccs3)C(=O)C2=CN1CCCCO (stereo not drawn)	-14	i	40*	1	0
CSc1cccc(NC(=O)Nc2nc3c(C)cccc3s2)c1	-1	i	11	14	2
O=C1CC(C(=O)Nc2ccccc2)C2(CCCC2)O1 (stereo not drawn)	-10	+	-6	22	-1
CCN1CCN(C(c2cccs2)C(C)NC(=O)c2c(F)cccc2F)CC1 (stereo not drawn)	-14	i	-3	-2	-3
C=CCSc1nc2c(cc1C#N)CCC2	19	i	7	18	-7
COc1ccc(C(CC(=O)c2ccccc2)CC(=O)c2ccccc2)cc1OC	18	i	11	27	3
CC(C)NC(=O)Nc1ccc2c(c1)C(=O)N([C@H](C)CO)C[C@H](C)[C@@H](CN(C)S(=O)(=O)c1cccs1)O2	-8	i	25*	7	-1
CCOc1ccc(NC(=S)N(Cc2ccc(N(C)C)cc2)Cc2ccco2)cc1	16	?	10	77*	5
COc1ccc(/C(O)=C/c2nc3ccccc3n(-c3ccccc3)c2=O)cc1	-20	+	-104	-41	-2
Cc1ccc(S(=O)(=O)N2CCOCC2)cc1-c1n[nH]c(=S)n1-c1ccccc1	-6	i	2	11	2
C[C@H](CO)N1C[C@H](C)[C@@H](CN(C)S(=O)(=O)c2cccc(C#N)c2)OCc2cn(nn2)CCCC1=O	-6	i	5	5	1
N#CC1C(C#N)N2CCCN2C1c1ccc(Br)cc1 (stereo not drawn)	-6	i	31*	6	-3
Cc1onc(-c2ccccc2Cl)c1C(=O)N1CCOC12CCN(c1cccc(F)n1)CC2	-4	i	18*	4	2
CN(C)c1ccc(N=Nc2nc3ccccc3n2C)cc1	18	i	13	16	2
SMILES	FAS TE block	Myeloid diff MLP	CendR NRP1 mod	CRFBP-R2 block	NadD block
COc1ccccc1NS(=O)(=O)c1cc([N+](=O)[O-])ccc1N/N=C/c1sc(N2CCOCC2)nc1-c1ccccc1	50	+	-214	-114	37*
COc1ccccc1C1SCCN1S(=O)(=O)c1cccc(C(F)(F)F)c1 (stereo not drawn)	29	i	-6	-16	-3
N=C(N)c1ccc(N=Nc2c(O)ccc3c2[nH]c2ccccc23)cc1	-37	i	72*	-10	42*
Cc1ccc(-c2nc3ccccc3[nH]2)cc1NC(=O)c1ccc2c(c1)OCO2	4	i	2	20	2
O=C(Nc1cc(S(=O)(=O)N2CCCCC2)ccc1Cl)c1ccccc1NS(=O)(=O)c1ccc(F)cc1	15	i	-2	108*	16
CCCCNC(=O)[C@@H]1CCCN1S(=O)(=O)c1cccc2cccnc12	-10	i	33*	1	-3
Cc1ccc(Cn2c(C3CCCN3c3nc(-c4ccc(F)cc4)cs3)nc3cc(C(=O)NCCCO)ccc32)cc1 (stereo not drawn)	-2	i	-1	-1	-5
Cc1ccc(C(C)C)c2c1C(c1ccc3c(c1)OCO3)CC(=O)O2 (stereo not drawn)	22	i	1	-8	-3
COc1cc([N+](=O)[O-])cc(/C=N/NC(=O)C(C)Nc2cccc3ccccc23)c1O (stereo not drawn)	8	i	32*	11	48*
O=[N+]([O-])c1ccc(NC(=S)NCCc2ccc(F)cc2)cc1	48	i	1	54*	-4
O=C(OCc1csc(-c2ccccc2)n1)c1ccc(O)cc1	3	i	1	-4	1
Cc1c(C(=O)Nc2ccc(F)cc2)cn2c(nc3ccccc32)c1C#N	-3	i	-25	-16	-1
O=C(Nc1ccc(O)cc1)c1cccc(Oc2ccc([N+](=O)[O-])cc2)c1	9	i	12	57*	-19
COc1c(/C=N/Nc2ccc([N+](=O)[O-])cc2[N+](=O)[O-])c(C)nn1-c1ccccc1	12	i	16	2	15
Cc1ccc(-c2nnn(CC(=O)N(c3ccccc3)C(C(=O)NC3CCCC3)c3ccncc3)n2)o1 (stereo not drawn)	-8	i	-13	4	-2
O=C(NCCO)c1c(O)c2cccc3c2n(c1=O)CC3	-5	i	15	56*	-2
CNC(=O)NC(=O)C(C)OC(=O)c1c(C)noc1C (stereo not drawn)	-5	i	43*	-10	-15
CC1CC(C#N)N(N(C)C)C1=C(C#N)C#N (stereo not drawn)	-7	i	3	4	-3
CCCNC(=O)c1ccc(N2CCC3(CC2)CC(c2cccc(Br)c2)=NO3)c(NC(=O)c2cccc(C)c2)c1	13	i	-15	7	12
CCCCCCCCCCOC(=O)Cn1c(COc2ccc(Cl)cc2)[n+](C)c2ccccc21	-59	i	20*	-30	21
CC(OC(=O)C1CCCC1)C(=O)Nc1ncc(Cl)cc1Cl (stereo not drawn)	-3	i	22*	-3	-3
COC(=O)c1ccc2nc(-c3ccc(OC)c(OC)c3)c(CC3CCCCC3)n2c1	17	i	-14	/	2
